Most compounds without a hit are left out; they make up all but 4.1% or so of the library.
HIV Env fusion: HIV envelope-mediated fusion inhibition; inhibition, % at 12.3 µM; AID 651610; 360,000 tested, 1.1% active; HeLa-JRFL Env/CEM21 cell fusion, luciferase;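 active = mean replicate inhibition score of at least 50 and every replicate individually at or above 50; inconclusive = only one of the two criteria met; inactive = mean below 50 and not all replicates reaching 50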;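 note: 0% = plate neutral controls and 100% = maraviroc near 300 nM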
PglD inh: inhibitors of Campylobacter jejuni PglD acetyltransferase | purified PglD enzyme, DTNB colorimetric CoA detection | inhibition, % at 12.5 µM | AID 602405 | 360,000 tested, 0.098% active; in the data active = inhibition above about 16%, passing the limit was not always enough; inconclusive = no clear call, values can overlap the other calls
CFTR F508del cor: correctors of CFTR F508del function in bronchial epithelial cells. CFBE cells, YFP halide quenching; stimulated with forskolin plus potentiator P3; % fluorescence drop versus neutral controls. activity (quench increase), % at 7.58 µM. 350,000 tested, 0.36% active. AID 720511;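 active = mean added fluorescence quench of at least 8% versus neutral control, with both replicates also reaching 8%; inconclusive = only one of the mean or replicate conditions met; inactive = mean below 8% and not both replicates reaching 8%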;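 note: cells transiently co-express mutant CFTR-F508del with the halide-sensitive YFP; corrector assay measuring rescue of mutant channel to the surface after 24 h compound exposure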
CASP6 VEID inh: inhibitors of human caspase-6 | purified caspase-6, Z-VEID-R110 cleavage fluorescence | inhibition, % at 12.5 µM | 350,000 tested, 0.53% active | AID 686996;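 active = mean inhibition across replicates at least about 35%, with every replicate also reaching that limit, limit read from the data; inconclusive = only one of the two criteria met; inactive = neither criterion met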;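 note: 0% = median of neutral control wells and 100% = no fluorescence left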
NSD2 HMT inh: blocks human histone methyltransferase NSD2. O96028. NSD2 peptide methylation, AlphaScreen, 120 min. inhibition, % at 12.5 µM. 310,000 tested, 0.54% active; in the data active = inhibition above about 50%
ALR H2O2 inh: blocks human ALR sulfhydryl oxidase activity. P55789. purified ALR, DTT oxidation, H2O2 HRP-luminol luminescence. inhibition, % (concentration not given with the values). 290,000 tested, 3.8% active;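 active = mean replicate inhibition above about 79%, with every replicate also reaching it, limit read from the data; inconclusive = only one of the two criteria met; inactive = mean below limit and not every replicate reaching it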
PglD confirm: blocks Campylobacter jejuni PglD acetyltransferase activity. shares compounds with PglD inh. Purified C. jejuni PglD, DTNB absorbance 412 nm. inhibition, % at 20 µM. 320 tested, under 10 active;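 active = mean inhibition across replicates of at least 20% with every single replicate also at 20% or more; inconclusive = mean inhibition at least 20% but some replicate falls below 20%; inactive = mean inhibition under 20% and not all replicates reach it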;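 note: initial rate of CoA release by acetyl transfer from AcCoA to the UDP-4-amino sugar; 0% = median of neutral control wells and 100% = median of positive control wells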
Starred values were filed as active, the others as inactive; ? = inconclusive; · = not tested or not shown; [ ] = dose if it differs, or a comment.

SMILES	HIV Env fusion	PglD inh	CFTR F508del cor	CASP6 VEID inh	NSD2 HMT inh	ALR H2O2 inh	PglD confirm
C[C@@H]1CN([C@H](C)CO)C(=O)c2cc(-c3ccc(F)cc3)cnc2O[C@H]1CN(C)CC1CCCCC1	16.2[16.7 µM]	4.2	-2.7	-2.3	·	·	·
C[C@@H]1CN([C@H](C)CO)C(=O)c2cc(C#Cc3cccnc3)cnc2O[C@H]1CN(C)S(=O)(=O)c1ccccc1F	·	-2.1	3.1	2.5	·	·	·
CCOC(=O)c1sc(N(Cc2ccccc2)C(=O)CSc2ncn[nH]2)nc1C	·	21.5*	·	·	-0.4	·	0.0
Cc1cc(N2CCOCC2)nc2ccc(NC(=O)CCC(=O)N3CCCCC3)cc12	-88.9	23.5*	·	·	-2.6	4.1	-1.4
C/C(=N\OCc1ccc(C#N)cc1)c1ccccc1	-85.0	·	3.8	-3.8	-2.5	-3.7	·
COC(=O)C1SCC2C(=O)N(Cc3ccc(F)cc3)CC(=O)N21 (stereo unspecified)	-10.5	26.3*	-3.2	-1.3	-3.4	-20.5	5.2
COc1cccc(CNCCc2c[nH]c3ccccc23)c1OCc1ccc(F)cc1	·	26.3*	·	·	1.1	1.3	0.7
CCOc1ccc(N2CC(C(=O)NCCc3ccc(S(N)(=O)=O)cc3)CC2=O)cc1 (stereo unspecified)	-0.1	30.7*	-0.7	0.5	1.1	26.8	?
O=C(NC1CCS(=O)(=O)C1)/C(=C/c1ccc(Cl)cc1)NC(=O)c1ccccc1 (stereo unspecified)	·	75.9*	-4.1	-0.6	2.1	-2.8	-4.8
C[C@@H]1CN([C@H](C)CO)S(=O)(=O)c2ccc(-c3ccccc3)cc2O[C@@H]1CN(C)C(=O)c1ccc2c(c1)OCO2	12.2[16.7 µM]	-5.4	-0.6	-1.2	·	·	·
CCN(CC)CCn1c2c(c(SCC(=O)NCc3ccccc3)nc1=O)CCC2	1.7	4.5	-2.8	-5.9	6.8	-31.7	·
COc1ccc2c3c(n(C)c2c1)[C@@H](CO)N(C(=O)NC(C)C)CC31CN(C(=O)NC(C)C)C1	-3.5[16.7 µM]	·	0.8	3.5	·	·	·
CC(=O)Nc1c(Br)cc2c(c1Br)C(=O)c1ccccc1-2	8.9	·	0.4	-0.3	0.1	·	·
NC(N)=NN=C1CCC(c2ccccc2)CC1 (stereo unspecified)	-6.2	25.2*	0.7	-8.0	6.4	3.8	2.9
CCOC(=O)N1CCC(NC(=O)CS(=O)(=O)Cc2nc(-c3cccc(Cl)c3)oc2C)CC1	12.2	-2.1	1.2	-1.5	11.8	51.9	·
C[C@H](NC(N)=O)C(=O)Nc1ccc2c(c1)OCO2	-2.0	22.1*	0.1	0.1	-0.5	-11.1	2.9
CCCC(=O)N1CC2(C1)CN(C(=O)C1CCCCC1)[C@H](CO)c1[nH]c3cc(OC)ccc3c12	·	·	-0.7	2.0	·	·	·
Cc1ccc(NC(=O)CSc2nnc(C)c(=O)n2N)cc1Cl	-9.2	-4.2	1.1	-2.7	-1.7	48.2	·
COc1cccc(S(=O)(=O)Nc2ccc3c(c2)[C@@H]2C[C@H](CC(=O)NCc4cccc(F)c4)O[C@H](CO)[C@@H]2O3)c1	-8.4[16.7 µM]	-2.9	-0.7	-2.7	·	·	·
CC(=O)NCC(=O)OCC(=O)c1ccc(Cl)cc1	14.5	25.9*	0.1	-0.4	-5.0	-3.2	4.3
Cc1ccc(-c2ccc(C(=O)O)o2)cc1Cl	-4.6	-1.6	3.2	-0.6	0.2	·	·
COCCNC(=O)c1cc2c(=O)n3cccc(C)c3nc2n1C	3.6	-0.2	1.5	-2.5	·	-10.0	·
C[C@@H]1CN([C@@H](C)CO)C(=O)c2cc(-c3cccc(C#N)c3)cnc2O[C@@H]1CN(C)Cc1ccncc1	-6.1[16.7 µM]	-1.1	1.5	-1.4	·	·	·
Cc1ccc(N(CC(=O)NC(C)c2ccccc2)S(=O)(=O)c2c(C)noc2C)cc1 (stereo unspecified)	7.0	27.2*	-3.1	0.7	6.2	-0.7	-5.2
CCn1c(SCC(=O)Nc2cc(C)ccc2C)nc2c(c1=O)SC(C)C2 (stereo unspecified)	18.1	-4.0	0.9	1.4	·	·	·
SMILES	HIV Env fusion	PglD inh	CFTR F508del cor	CASP6 VEID inh	NSD2 HMT inh	ALR H2O2 inh	PglD confirm
O=c1nc2ccc(Cl)cn2c2ccc(S(=O)(=O)N3CCOCC3)cc12	-5.0	1.2	3.2	18.5	-1.1	-8.1	·
CC(C)(C)C1CCc2[nH]c3ccccc3c(=O)c2C1 (stereo unspecified)	·	28.0*	·	·	-0.2	18.7	-1.7
CCOC(=O)C1CCCN(CCC(=O)Nc2ccc(Br)c(C)c2)C1 (stereo unspecified)	2.6	71.4*	-0.5	-5.0	0.8	14.3	0.1
C[C@H](CO)N1C[C@H](C)[C@@H](CN(C)C(=O)Nc2cccc3ccccc23)OCCCC[C@H](C)Oc2ccc(NS(=O)(=O)c3ccc(F)cc3)cc2C1=O	32.7[16.7 µM]	-1.7	-4.5	0.2	·	·	·
CN(C)S(=O)(=O)c1ccc(Cl)c(NC(=O)CSc2nc3c(cc2C#N)C(=O)CC(C)(C)C3)c1	6.5	-4.8	·	5.5	-1.0	14.9	·
O=C(c1cc(-c2ccc(Cl)cc2)on1)N1CCOCC1	-98.1	23.9*	·	-2.0	-4.6	-2.0	1.5
COCC(=O)N1CC2(CCN(C(=O)CN3CCOCC3)CC2)c2c([nH]c3cc(OC)ccc23)[C@@H]1CO	·	·	-0.8	·	·	·	·
CC(C)c1nc2ccc(NC(=O)C3CCCCC3)cc2[nH]1	·	33.6*	·	·	·	-0.4	2.2
COc1ccc(-c2n[nH]c(=S)n2N)c(OC)c1	9.2	21.2*	1.7	-0.2	-1.4	17.2	-1.0
C[C@@H]1CN([C@@H](C)CO)C(=O)c2cccc(NC(=O)Nc3ccc(C(F)(F)F)cc3)c2O[C@@H]1CN(C)Cc1ccc(C(=O)Nc2ccccc2N)cc1	·	·	-3.2	1.1	·	·	·
Fc1ccc(CNC(=S)NC2CCCCC2)cc1	5.4	34.8*	-0.3	-2.7	-3.3	0.6	2.5
COc1ccc2c3c(n(C)c2c1)[C@H](CO)N(C(=O)CN(C)C)CC31CCN(C(=O)CN(C)C)CC1	·	·	0.8	-25.5	·	·	·
CCN1C(=O)N[C@@H](c2ccc(Br)cc2)C(C(=O)OC)=C1C	-20.8	6.0	4.6	5.0	·	-5.5	·
O=C(CN(C(=O)CNC(=O)c1cccs1)c1ccc(F)cc1)NC1CCCCC1	-1.0	25.2*	2.5	1.1	0.1	9.3	0.0
C/C(=N/NC(=O)c1cccs1)c1ccc(NC(=O)COc2ccc(Cl)cc2Cl)cc1	-27.6	21.4*	·	·	-4.0	-3.2	0.5
CSc1nnc(-c2cc3c(s2)-c2ccccc2CC3)o1	·	·	·	·	-9.3	-10.2	·
CCOc1ccccc1NC(=O)N1CCCC1C(=O)Nc1ccc(-n2cnnn2)c(C)c1 (stereo unspecified)	·	25.3*	·	·	1.0	-13.6	1.3
C[C@H]1CN([C@@H](C)CO)C(=O)Cc2cc(NC(=O)Nc3ccccc3)ccc2O[C@@H]1CN(C)Cc1ccc(C(=O)O)cc1	·	0.1	-2.6	0.9	·	·	·
Cc1ccc(S(=O)(=O)N(C)C)cc1NC(=O)CSc1nnnn1-c1ccc(O)cc1	2.1	28.0*	0.9	4.0	·	-10.1	-8.0

Screening data: PubChem BioAssay, Broad Institute
